Reference: PubChem BioAssay AID1159580 (chemical genetic matrix, 2015)
Screen size: about 5,500 compounds; about 2,000 (36%) were called active. Inconclusive results (about 18%) are left out. No stated cut-off is given here; in the data, active means normalized growth mostly below about 0.91 (no sharp cut-off); inconclusive means no clear call, values can overlap the other calls; inactive means mostly above about 0.92. This is one part of the list.

Assay: chemical genetic growth profiling, strain panel (AID 1159580);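 further: tested at 20 µM; growth read once vehicle control cultures reached saturation at 30 °C; 1 = growth at the plate median or of vehicle wells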
Settings: S. cerevisiae deletion strains, growth OD
[1] = locus YAL040C, strain CLN3, stronger effect = lower value
[2] = locus YDR363W, strain ESC2, stronger effect = lower value
[3] = locus YER002W, strain NOP16, stronger effect = lower value
[4] = locus YGR078C, strain PAC10, stronger effect = lower value
[5] = locus YMR263W, strain SAP30, stronger effect = lower value
[6] = locus YMR307W, strain GAS1, stronger effect = lower value
[7] = locus YNL128W, strain TEP1, stronger effect = lower value
[8] = locus YNL175C, strain NOP13, stronger effect = lower value
[9] = locus YNL197C, strain WHI3, stronger effect = lower value
[10] = locus YNL224C, strain SQS1, stronger effect = lower value
[11] = locus YOR083W, strain WHI5 (second series), stronger effect = lower value
[12] = locus YPL241C, strain CIN2, stronger effect = lower value

Measured: normalized growth

CC(=O)O[C@]1(C(C)=O)CC[C@H]2[C@@H]3C=C(Cl)C4=CC(=O)[C@@H]5C[C@@H]5[C@]4(C)[C@H]3CC[C@@]21C
inactive: [1] 0.994 | [2] 0.976 | [3] 1.02 | [4] 0.985 | [5] 0.993 | [6] 0.975 | [7] 0.993 | locus YNL153C, strain GIM3, stronger effect = lower value 1.05 | [8] 1.03 | [9] 0.966 | [10] 0.975 | locus YNL322C, strain KRE1, stronger effect = lower value 0.988 | [11] 0.979 | locus YPL055C, strain LGE1, stronger effect = lower value 1 | [12] 1

Nc1nc2c(ncn2COC(CO)CO)c(=O)[nH]1
inactive: [1] 1.05 | locus YCL061C, strain MRC1 (second series), stronger effect = lower value 1.01 | locus YDR150W, strain NUM1, stronger effect = lower value 1.01 | [2] 1.03 | [3] 1.01 | [4] 0.999 | [5] 1.01 | [6] 0.99 | [7] 0.992 | [8] 1.01 | [9] 1.01 | [10] 0.997 | [11] 1.03 | [12] 1.01
